High-throughput results deposited in PubChem by National Center for Advancing Translational Sciences (NCATS).
Most compounds without a hit are left out; they make up all but 3.3% or so of the library.
Sm TGR block – blocks Schistosoma mansoni thioredoxin glutathione reductase. 360,000 compounds, 3% hits. Potency, µM (titrated, usually from 114 µM), inactives show at the highest dose activity change, negative = inhibition, usual class: inhibitors. purified TGR, DTNB reduction, TNB absorbance 405 nm; further: on the % scale 0 is the no-effect control and ±100 the full control effect; nearly all actives have a fitted effect of over 60% in size
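First, TGR (20 nM dispensed) and NADPH were mixed with compound. Second, a 15 min room-temperature incubation followed. Third, further NADPH and then DTNB were added to start the reaction. Finally, TNB absorbance was monitored kinetically.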
AmpC detergent – inhibitors of E. coli AmpC beta-lactamase with detergent | AmpC hydrolysis of nitrocefin, absorbance 480 nm, 0.01% Triton | 370,000 compounds, 0.041% hits | Potency, µM (top dose mostly 114 µM), without a hit: at the top dose activity change, negative = inhibition, most hits filed as inhibitors | P00811;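 further: 0% = no-compound wells and -100% = no-enzyme wells; nearly all actives have a fitted effect of over 25% in size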
Target sequence (P00811 whole entry, looked up): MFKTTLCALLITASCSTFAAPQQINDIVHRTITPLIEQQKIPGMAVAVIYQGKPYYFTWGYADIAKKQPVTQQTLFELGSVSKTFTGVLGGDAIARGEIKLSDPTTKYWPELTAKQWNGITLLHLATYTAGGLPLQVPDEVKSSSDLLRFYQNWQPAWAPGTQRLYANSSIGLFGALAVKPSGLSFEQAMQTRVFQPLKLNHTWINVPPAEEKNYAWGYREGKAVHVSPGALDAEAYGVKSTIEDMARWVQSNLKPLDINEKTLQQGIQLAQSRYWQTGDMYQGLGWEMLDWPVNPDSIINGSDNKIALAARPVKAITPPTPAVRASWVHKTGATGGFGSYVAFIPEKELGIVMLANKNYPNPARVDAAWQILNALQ
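AmpC (5.3 nM in the dispensed reagent) in 20 mM phosphate pH 7.0 with 0.01% (detergent screen) or 0.0001% Triton X-100 was preincubated with compounds for 15 min at room temperature. Nitrocefin was then added from an 800 uM solution, and hydrolysis was followed at 480 nm.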
SARS PLpro yeast – inhibitors of SARS-CoV papain-like protease in yeast; 330,000 compounds, 0.19% hits; S. cerevisiae expressing SARS-CoV PLpro, growth rescue; AID 485353; Potency, µM (doses to about 32.9 µM), for inactives: top-dose activity, positive = growth rescue, most hits filed as activators; calls by dose curve; further: 0% is about no effect; nearly all actives have a fitted effect of over 55% in size
AmpC no deterg – AmpC beta-lactamase inhibition without detergent; AmpC nitrocefin hydrolysis, absorbance 480 nm, 0.0001% Triton; Potency, µM (doses to about 57.1 µM), for inactives: at the highest dose activity change, negative = inhibition, actives largely listed as inhibitors; 330,000 compounds, 0.52% hits; AID 485341;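 further: plate controls were no compound for no effect and no enzyme for full effect; nearly all actives have a fitted effect of over 20% in size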
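20 mM phosphate pH 7.0 + 0.01% (detergent screen) or 0.0001% Triton X-100; 5.3 nM AmpC reagent; cpd preinc 15 min RT; nitrocefin (800 uM stock) to start; A480 q20 s × 4 min; Activity was normalised to no-enzyme and no-compound control wells.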
TbPYK inhibitor – inhibitors of Trypanosoma brucei pyruvate kinase; Potency, µM (doses to about 76.8 µM), for inactives: at the top dose activity, negative = inhibition, hits mostly inhibitors; TbPYK enzyme, Kinase-Glo Plus ATP luminescence, 45 min; AID 624173; 410,000 compounds, 0.12% hits; further: on the % scale 0 is the no-effect control and ±100 the full control effect; nearly all actives have a fitted effect of over 50% in size
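In this concentration-response screen, enzyme-free wells defined baseline while DMSO plates tracked drift. Each reaction combined TbPYK, substrate, compound and 130 uM ADP for 45 min at room temperature. Kinase-Glo Plus luminescence gave the signal.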
RE007 growth inh – less growth of the S. pombe RE007 Vpr strain. S. pombe RE007 Vpr strain, BacTiter-Glo ATP luminescence, 24 h. Potency, µM (doses to about 92.2 µM), inactives show at the highest dose activity change, negative = less growth, usual class: inhibitors. 360,000 compounds, 0.21% hits. AID 651644; active means well fitted falling curve with a large enough effect; inconclusive means small, poorly fitted or top-dose-only effect; inactive means no such curve, though single readings can be large or run the other way; further: on the % scale 0 is the no-effect control and ±100 the full control effect; nearly all actives have a fitted effect of over 50% in size
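Fission yeast RE007 carrying one integrated HIV-1 vpr copy, seeded at OD 0.01 in PMG+AL medium with 23 nL pinned compound. Grown 24 h at 30 degrees; viability read by BacTiter-Glo luminescence after 5 min.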
The depositor's hits bear a star; ? = inconclusive; / = no result shown; [ ] = another dose, or the depositor's remark. Unless noted, the call rests on the fitted dose curve; in most records, active means well fitted curve in the direction sought with a large enough effect; inconclusive means small, poorly fitted or top-dose-only effect, or another doubt; inactive means no such curve, though single readings can be large; an effect the other way counts as inactive or inconclusive. Potency means the concentration at half of the fitted maximal effect.

SMILES	Sm TGR block	AmpC detergent	SARS PLpro yeast	AmpC no deterg	TbPYK inhibitor	RE007 growth inh
CC(=O)N(Cc1ccc2c(c1)OCO2)C1CC(=O)N(CCc2ccccc2)C1=O (stereo not given)	22µM*	-15%	-6%	15%	-5%	-7%
Cc1oc(C)c2c(=O)ccc3c(c12)OC(N)=C(C#N)C3c1ccccc1Cl (stereo not given)	?	-3%	1%	-47%	-14%	0%
O=C(Nc1ccon1)c1cc(-c2ccccc2)nc2ccccc12	-11%	-10%	3%	-32%	-2%	6%
O=C(Nc1ccc2nc(-c3cccs3)c(-c3cccs3)nc2c1)N1CCOCC1	-20%	-12%	-5%	136%	-8%	-6%
COc1ccccc1NC(=O)CC(C)n1nc(C)cc1C (stereo not given)	3%	27%	/	/	0%	/
COC(=O)N1C(=O)[C@@](c2ccc(OC)cc2)(C(C)C)N1C(=O)OC	28µM*	3%	-9%	25%	1%	4%
O=C1C2=C(C(=O)c3ccccc31)C1O[C@](c3ccsc3)(Cc3c1ccc1ccccc31)O2	?	-4%[22.9 µM]	-3%[6.58 µM]	-51%[11.4 µM]	/	/
CC1=C(C(=O)Nc2ccccc2C)C(c2sccc2C)n2ncnc2N1 (stereo not given)	-1%	-1%	/	/	-1%	/
COc1ccc(-n2c(/C=C/c3ccc(O)c(OC)c3)nc3ccccc3c2=O)cc1	2%	4%	-5%	51%	3%	-4%
CCCOc1ccc(C(=O)CCNc2ccc(C)c(Cl)c2)cc1	-6%	?	-6%	-30%	2%	15%
Cc1noc(C)c1S(=O)(=O)N1CCC(C(=O)N2CCN(C3CCCC3)CC2)CC1	32µM*	1%	1%	37%	/	/
O=c1cnc2cnc(OCc3ccccc3)nc2n1Cc1ccc(F)cc1	/	/	/	/	1%	/
COc1ccc(C2OC34CCCCC3C(C#N)(C#N)C2(C#N)C(=N)O4)cc1 (stereo not given)	40µM*	-10%	-5%	-45%	1%	3%
CCCC1=NN2C(=N)/C(=C\c3ccc(SCc4ccco4)o3)C(=O)N=C2S1	?	-17%	3%	-52%	-13%	-3%
COc1ccc(Nc2nc(-c3sc(NC(C)=O)nc3C)cs2)cc1	?	?	3.2µM*	17%	/	/
Cc1ccccc1NC(=O)CSc1nc2ccc(NC(=O)CCc3ccccc3)cc2s1	4%	-10%	/	/	1%	/
Cn1nnnc1SCC1=C(C(=O)O)N2C(=O)[C@@H](NC(=O)[C@H](OC=O)c3ccccc3)[C@H]2SC1	/	/	/	/	0%	/
CCOC(=O)c1c(C)[nH]c(C)c1S(=O)(=O)N1CCCC(C(=O)NCc2ccc(Cl)cc2)C1 (stereo not given)	1%	-6%	/	/	-3%	/
Cn1cc(CN2CCN(Cc3ccccc3)CC2)c(-c2cccc(Cl)c2)n1	32µM*	9%	-1%	121%	8%	-20%
CO[C@H]1/C=C/O[C@@]2(C)Oc3c(C)c(O)c4c(O)c(c(/C=N\N5CCN(C6CCCC6)CC5)c(O)c4c3C2=O)NC(=O)/C(C)=C\C=C\[C@H](C)[C@H](O)[C@@H](C)[C@@H](O)[C@@H](C)[C@H](OC(C)=O)[C@@H]1C	/	/	/	/	0%	/
Cc1ccc(-c2cc(C(=O)N3CCN(c4ccc(F)cc4)CC3)c3ccccc3n2)o1	45µM*	4%	-17%	19%	-18%	-13%
Cc1nc([N+](=O)[O-])c(Br)n1CC(=O)c1ccc2ccccc2c1	14µM*	2%	-32%	16%	5%	22%
O=C(CCSc1nc(-c2ccco2)cc(C(F)(F)F)n1)NCc1ccccn1	28µM*	4%	2%	28%	-7%	0%
O=C(/C=C/c1ccco1)Nc1ccc2nc3n(c(=O)c2c1)CCCC3	32µM*	4%	-1%	21%	7%	2%
CCCC1=C(C(=O)OCC)C(c2ccc(OC)c(CSc3ccccn3)c2)C(C#N)=C(N)O1 (stereo not given)	32µM*	-10%	24%	-6%	-4%	?
